SMILES strings stand for the structures. This is part of a sample that, as a whole, favours compounds with a hit. Of some 79,000 tested, about 15% had one in any assay. A number with no mark means an inactive call. Active and inactive are the calls of the source. No stated cut-off is given here; in the data, active means growth inhibition above about 70%; inactive means the rest.

Assay [1] can be described thus: NCI Yeast Anticancer Drug Screen. Data for the rad50 strain (AID 155).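 Further: 0% = growth of vehicle-only cultures of the same strain.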 The settings on record: S. cerevisiae rad50 strain growth inhibition, stronger effect = higher value. The method, boiled down: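 Genetically altered yeast (DNA repair pathway); compound treatment; growth inhibition vs vehicle ctrl.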
A short description of assay [2]: NCI Yeast Anticancer Drug Screen. Data for the mec2-1 strain (AID 157). The settings on record: S. cerevisiae mec2-1 strain, stronger effect = higher value. The method in brief: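 Compounds were applied to mec2-1 yeast cells. Their growth was then compared with that of vehicle-treated cultures to give growth inhibition.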
A short description of assay [3]: NCI Yeast Anticancer Drug Screen. Data for the sgs1 mgt1 strain (AID 161).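 Further: 0% = growth of cultures given vehicle only.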 The following applies: S. cerevisiae sgs1 mgt1 strain, stronger effect = higher value. The method, boiled down: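 Compounds are added to genetically altered yeast, and growth is compared with cultures given vehicle alone to give percent inhibition.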
The nature of assay [4]: NCI Yeast Anticancer Drug Screen. Data for the cln2 rad14 strain (AID 165).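 Further: 0% = growth equal to vehicle treated cultures.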 The settings on record: S. cerevisiae cln2 rad14 strain, stronger effect = higher value. The method, boiled down:
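Strain: cln2 rad14 yeast, altered in cell cycle control and DNA damage repair. Read-out: growth inhibition vs vehicle.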

A short description of assay [5]: NCI Yeast Anticancer Drug Screen. Data for the bub3 strain (AID 167). The settings on record: S. cerevisiae bub3 mutant strain, stronger effect = higher value. The method, boiled down:
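Yeast carrying a defined mutation is treated with each compound, and growth is compared with that of vehicle-exposed cells to give inhibition.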

Assay [6] in a line: NCI Yeast Anticancer Drug Screen. Data for the mlh1 rad18 strain (AID 175). The settings on record: S. cerevisiae mlh1 rad18 strain growth inhibition, stronger effect = higher value. The method, boiled down: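 A repair-deficient yeast strain is exposed to test compound, and growth is scored relative to vehicle-treated controls.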
[7] abbreviates: at 5.0 µM (retest, dose inferred, filed as 0.5).
Where [8] appears, read: at 50.0 µM (retest, dose inferred, filed as 5.0).

In the case of `CCc1scc(C)[n+]1CC(=O)c1cccc([N+](=O)[O-])c1`, the growth inhibition in assay [1] (setting [7]) is -1%; in assay [1] (setting [8]) it was 15%; in assay [1] (at 50.0 µM) it was -6.25%; in assay [2] (setting [7]) it was -10%; in assay [2] (setting [8]) it was 3%; in assay [2] (at 50.0 µM), -2.9%. Also, the growth inhibition is 11% in assay [3] (setting [7]); 2% in assay [3] (setting [8]); -4.4% in assay [3] (at 50.0 µM); 12% in assay [4] (setting [7]); 18% in assay [4] (setting [8]); 17.6% in assay [4] (at 50.0 µM). Further, the growth inhibition was 12% in assay [5] (setting [7]); 25% in assay [5] (setting [8]); 8.95% in assay [5] (at 50.0 µM); 19% in assay [6] (setting [7]); 22% in assay [6] (setting [8]); -1.95% in assay [6] (at 50.0 µM).
For the compound `CSC(=S)n1nc(-c2ccccc2)c(N=Nc2ccc(Br)cc2)c1-c1ccccc1`, the growth inhibition in assay [1] (setting [7]) was 6%; in assay [1] (setting [8]), 14%; in assay [1] (at 50.0 µM), 41%; in assay [2] (setting [7]) it was 9%; in assay [2] (setting [8]) it was 25%; in assay [2] (at 50.0 µM), 23.9%. Also, the growth inhibition was 5% in assay [3] (setting [7]); 25% in assay [3] (setting [8]); 6.15% in assay [3] (at 50.0 µM); 10% in assay [4] (setting [7]); 4% in assay [4] (setting [8]); 49.9% in assay [4] (at 50.0 µM). The growth inhibition in assay [5] (setting [7]) was 13%; in assay [5] (setting [8]), 34%; in assay [5] (at 50.0 µM) it was 0.05%; in assay [6] (setting [7]), 5%; in assay [6] (setting [8]), 19%; in assay [6] (at 50.0 µM), -10.2%.
Take `CC(C)/C(Cl)=N/OC(=O)Nc1ccc(OC(F)(F)F)cc1`: the growth inhibition is 2% in assay [1] (setting [7]); 98% (active) in assay [1] (setting [8]); 81% (active) in assay [1] (at 50.0 µM); -30% in assay [2] (setting [7]); 98% (active) in assay [2] (setting [8]); 88.3% (active) in assay [2] (at 50.0 µM). Besides, the growth inhibition in assay [3] (setting [7]) was 39%; in assay [3] (setting [8]), 98% (active); in assay [3] (at 50.0 µM) it was 83.5% (active); in assay [4] (setting [7]) it was -7%; in assay [4] (setting [8]), 97% (active); in assay [4] (at 50.0 µM), 76.2% (active). Moreover, the growth inhibition in assay [5] (setting [7]) was -27%; in assay [5] (setting [8]), 98% (active); in assay [5] (at 50.0 µM) it was 85.5% (active); in assay [6] (setting [7]), -7%; in assay [6] (setting [8]) it was 97% (active); in assay [6] (at 50.0 µM), 77.1% (active).
`O=C1OC(OC/C(Br)=C(/Br)COC2OC(=O)C(Cl)=C2Cl)C(Cl)=C1Cl` (stereo not given): the growth inhibition in assay [1] (setting [7]) was 93% (active); in assay [1] (setting [8]), 99% (active); in assay [1] (at 50.0 µM) it was 99.2% (active); in assay [2] (setting [7]) it was 64%; in assay [2] (setting [8]) it was 99% (active); in assay [2] (at 50.0 µM) it was 99.4% (active). In addition, the growth inhibition in assay [3] (setting [7]) is 97% (active); in assay [3] (setting [8]), 100% (active); in assay [3] (at 50.0 µM) it was 98.9% (active); in assay [4] (setting [7]), 71% (active); in assay [4] (setting [8]), 98% (active); in assay [4] (at 50.0 µM), 97.3% (active). For the same compound, the growth inhibition in assay [5] (setting [7]) is 84% (active); in assay [5] (setting [8]) it was 99% (active); in assay [5] (at 50.0 µM) it was 98.8% (active); in assay [6] (setting [7]) it was 97% (active); in assay [6] (setting [8]), 99% (active); in assay [6] (at 50.0 µM), 98.7% (active).
On to `COC(=O)CCC(=O)N1C/C(=C\c2ccccc2)C(=O)/C(=C/c2ccccc2)C1`, for which the growth inhibition in assay [1] (setting [7]) was 5%; in assay [1] (setting [8]), 41%; in assay [1] (at 50.0 µM), 88.6% (active); in assay [2] (setting [7]), 23%; in assay [2] (setting [8]), 42%; in assay [2] (at 50.0 µM), 95.3% (active). The growth inhibition in assay [3] (setting [7]) was 5%; in assay [3] (setting [8]) it was 56%; in assay [3] (at 50.0 µM), 92.5% (active); in assay [4] (setting [7]), 9%; in assay [4] (setting [8]) it was 19%; in assay [4] (at 50.0 µM), 16.5%. Further, the growth inhibition was 2% in assay [5] (setting [7]); 22% in assay [5] (setting [8]); 92.5% (active) in assay [5] (at 50.0 µM); 7% in assay [6] (setting [7]); 38% in assay [6] (setting [8]); 95% (active) in assay [6] (at 50.0 µM).
Regarding `O=c1ccc2ccc(Cl)cc2[nH]1`, the growth inhibition was -9% in assay [1] (setting [7]); 1% in assay [1] (setting [8]); -27.9% in assay [1] (at 50.0 µM); -5% in assay [2] (setting [7]); 16% in assay [2] (setting [8]); -5.9% in assay [2] (at 50.0 µM). The growth inhibition in assay [3] (setting [7]) was -5%; in assay [3] (setting [8]) it was -8%; in assay [3] (at 50.0 µM), 8.05%; in assay [4] (setting [7]), 17%; in assay [4] (setting [8]) it was 17%; in assay [4] (at 50.0 µM) it was 50%. In addition, the growth inhibition in assay [5] (setting [7]) is 4%; in assay [5] (setting [8]) it was 1%; in assay [5] (at 50.0 µM), -10.3%; in assay [6] (setting [7]) it was 9%; in assay [6] (setting [8]), 20%; in assay [6] (at 50.0 µM), 4.8%.
`O=C(O)CCC(O)=C1S(=O)(=O)OCCOS1(=O)=O`: the growth inhibition in assay [1] (setting [7]) is -21%; in assay [1] (setting [8]), 16%; in assay [1] (at 50.0 µM), 36%; in assay [2] (setting [7]) it was -8%; in assay [2] (setting [8]) it was 10%; in assay [2] (at 50.0 µM), 4.25%. In addition, the growth inhibition in assay [3] (setting [7]) is -16%; in assay [3] (setting [8]) it was -3%; in assay [3] (at 50.0 µM), -1.5%; in assay [4] (setting [7]), -42%; in assay [4] (setting [8]), -30%; in assay [4] (at 50.0 µM), 47.7%. The growth inhibition is -18% in assay [5] (setting [7]); 3% in assay [5] (setting [8]); 15.7% in assay [5] (at 50.0 µM); -17% in assay [6] (setting [7]); -28% in assay [6] (setting [8]); 8.3% in assay [6] (at 50.0 µM).
Consider `Cc1cc(N=[N+]=[N-])c2cc(C3CCCCC3)ccc2n1`, for which the growth inhibition in assay [1] (setting [7]) is 12%; in assay [1] (setting [8]), 99% (active); in assay [1] (at 50.0 µM), 96.5% (active); in assay [2] (setting [7]) it was 8%; in assay [2] (setting [8]) it was 98% (active); in assay [2] (at 50.0 µM), 78.8% (active). Moreover, the growth inhibition in assay [3] (setting [7]) was 7%; in assay [3] (setting [8]) it was 99% (active); in assay [3] (at 50.0 µM) it was 97.8% (active); in assay [4] (setting [7]), 8%; in assay [4] (setting [8]), 69%; in assay [4] (at 50.0 µM), 90.3% (active). The growth inhibition in assay [5] (setting [7]) is 0%; in assay [5] (setting [8]), 96% (active); in assay [5] (at 50.0 µM), 90.9% (active); in assay [6] (setting [7]), -2%; in assay [6] (setting [8]), 99% (active); in assay [6] (at 50.0 µM), 96.8% (active).
Regarding `Cc1ccc(C2=Nc3c(c(C)nn3-c3ccccc3)N=C(C(=O)O)C2)cc1`, the growth inhibition in assay [1] (setting [7]) is 1%; in assay [1] (setting [8]), 78% (active); in assay [1] (at 50.0 µM), 76.2% (active); in assay [2] (setting [7]), -23%; in assay [2] (setting [8]) it was 87% (active); in assay [2] (at 50.0 µM) it was 82.9% (active). Besides, the growth inhibition in assay [3] (setting [7]) is -3%; in assay [3] (setting [8]), 62%; in assay [3] (at 50.0 µM) it was 88.4% (active); in assay [4] (setting [7]), -4%; in assay [4] (setting [8]), 92% (active); in assay [4] (at 50.0 µM), 87.5% (active). For the same compound, the growth inhibition in assay [5] (setting [7]) is 2%; in assay [5] (setting [8]), 89% (active); in assay [5] (at 50.0 µM), 83.4% (active); in assay [6] (setting [7]), -12%; in assay [6] (setting [8]) it was 86% (active); in assay [6] (at 50.0 µM), 59.3%.
Consider `CC(=O)Nc1ccc(S(=O)(=O)/N=C2\C=CC(=O)c3ccccc32)cc1`, for which the growth inhibition is 2% in assay [1] (setting [7]); 27% in assay [1] (setting [8]); 63.9% in assay [1] (at 50.0 µM); 4% in assay [2] (setting [7]); 24% in assay [2] (setting [8]); 54.6% in assay [2] (at 50.0 µM). Further, the growth inhibition in assay [3] (setting [7]) was 1%; in assay [3] (setting [8]), 7%; in assay [3] (at 50.0 µM) it was 79.9% (active); in assay [4] (setting [7]) it was -9%; in assay [4] (setting [8]), -6%; in assay [4] (at 50.0 µM), -43.4%. The growth inhibition in assay [5] (setting [7]) is 5%; in assay [5] (setting [8]), 14%; in assay [5] (at 50.0 µM) it was 71.7% (active); in assay [6] (setting [7]), 5%; in assay [6] (setting [8]), 16%; in assay [6] (at 50.0 µM), 80% (active).
